According to paper PMC10726135, “HNF4α isoforms regulate the circadian balance between carbohydrate and lipid metabolism in the liver”:
Whole data set: some 18,000 sequences, median “log2 normalized intensity” near 0.36, cut for the highest 2% near 7.3. What follows is part of a selection rich in the highest values, with near analogues and random picks from the rest.

Biological target: T1, HNF4alpha8 (COS-7 nuclear extract) (Homo sapiens, UniProt P41235-5 1-452)
T1 sequence: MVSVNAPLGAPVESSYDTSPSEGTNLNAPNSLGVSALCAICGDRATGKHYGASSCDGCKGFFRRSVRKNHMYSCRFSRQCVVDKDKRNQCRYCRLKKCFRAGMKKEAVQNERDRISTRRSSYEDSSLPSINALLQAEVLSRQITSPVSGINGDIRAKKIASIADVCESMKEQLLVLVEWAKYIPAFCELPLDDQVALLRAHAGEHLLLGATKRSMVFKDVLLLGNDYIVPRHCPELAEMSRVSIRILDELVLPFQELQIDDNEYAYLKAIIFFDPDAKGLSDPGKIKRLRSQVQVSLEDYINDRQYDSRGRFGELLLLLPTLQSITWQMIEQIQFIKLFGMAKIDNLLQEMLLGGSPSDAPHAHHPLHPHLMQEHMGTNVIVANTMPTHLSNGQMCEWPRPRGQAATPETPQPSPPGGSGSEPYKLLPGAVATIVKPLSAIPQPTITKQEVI
Test: protein-binding microarray; COS-7 nuclear extract on double-stranded Agilent 4x180k PBM; binding buffer, salt, pH and temperature not given in the material; high values mean tight binding
Details: chain copies: 2; label: 3' end of strand 1 on the slide; dsDNA, one strand shown
How it was run: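 A custom Agilent SurePrint G3 4x180k array, spotted in quadruplicate with ~44,000 test sequences as ~60-nt oligonucleotides made double-stranded, was incubated with nuclear extracts. The extracts came from COS-7 cells transiently transfected by CaPO4 with a human HNF4α isoform expression vector. Bound HNF4α was imaged on an Agilent G2565CA scanner at 2-µm resolution, and the binding signal was taken as Agilent software's background-corrected, normalized gProcessedSignal.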

Sequence | binding signal [log2 normalized intensity]
TTGCCCTTCTTGGATGCCCTTCCCTAACCCGCCTAGGGAGATTAGAGTATCGGTCGA | 3.04
AGCCCCAACCCACTGTTGCCCCTTCCAAAGGCCTAGGGAGATTAGAGTATCGGTCGA | 4.73
AAAATACCTGGAAGTATTTATTGAGCACACGCCTAGGGAGATTAGAGTATCGGTCGA | -0.121
GACCTCTGGACCTCATCTTCCTCCCCAATAGCCTAGGGAGATTAGAGTATCGGTCGA | 4.6
AAGGTCAGCAAGCCTGGAGTTCTGATGTTCGCCTAGGGAGATTAGAGTATCGGTCGA | 0.91
GGTCAAAGTACATCCCCTAAAACATCAAATGCCTAGGGAGATTAGAGTATCGGTCGA | 3.45
CTGGATGACCTTTGTCCTGGCACAACTGGAGCCTAGGGAGATTAGAGTATCGGTCGA | 6.78
AAACTTATCTTGTGACCTTTGACTCATTATGCCTAGGGAGATTAGAGTATCGGTCGA | 7.16
CTGAAGAATTTGGACTTTGCACTAAAAGCCGCCTAGGGAGATTAGAGTATCGGTCGA | 7.57
ACAAAGAAATGTAACCTTTGGCCAATTGCAGCCTAGGGAGATTAGAGTATCGGTCGA | 5.13
GTGACCTTTGACCTCTGGCCTTTGCAGTTAGCCTAGGGAGATTAGAGTATCGGTCGA | 8.79
GCCAGAACTGAGCCCTGGTTTATCTGTTGTGCCTAGGGAGATTAGAGTATCGGTCGA | 0.861
GTGCTTGGACCTGCTCTGTTTTCTTTCGGTGCCTAGGGAGATTAGAGTATCGGTCGA | 1.24
CAAGCTGACAAACATGTATCAGTGATAGACGCCTAGGGAGATTAGAGTATCGGTCGA | -0.0274
GCTCTAGACATCGACCTTTGTGGGCTTCAGGCCTAGGGAGATTAGAGTATCGGTCGA | 3.19
TATCTTTGGAGAATGCCTTTTGTGTAGGAGGCCTAGGGAGATTAGAGTATCGGTCGA | 1.69
CTGCAGTGTGACCTTTGCCTTCTTGACATCGCCTAGGGAGATTAGAGTATCGGTCGA | 6.8
TTTTCAATCTTATTTTTACTATGTGGCATTGCCTAGGGAGATTAGAGTATCGGTCGA | 1.35
TTTGCCAAAGCATAGCAAGAGTGACCTTTGGCCTAGGGAGATTAGAGTATCGGTCGA | 7.18
GACCATCACCACTTCAAGCTTGGTATGCTTGCCTAGGGAGATTAGAGTATCGGTCGA | -0.696
ATTTCTAGGTTTGATCTTTGCCCTACAATTGCCTAGGGAGATTAGAGTATCGGTCGA | 6.36

Sequence | binding signal [log2 normalized intensity]
GCCCCAGCTCGCTCAGCTGGTTGCCCCTTTGCCTAGGGAGATTAGAGTATCGGTCGA | 4.47
AACTTTGTTTGAGTTCCAAAGTCCATGTTCGCCTAGGGAGATTAGAGTATCGGTCGA | 7.61
AAACGCTGAAGTCTCAAAGTTCACCACTTTGCCTAGGGAGATTAGAGTATCGGTCGA | 3.3
ATGTGCCCTTTGGACAGAAATATCAGCAAGGCCTAGGGAGATTAGAGTATCGGTCGA | 3.43
TATTTGGATAATGTGCCCTTTGTACCTGGGGCCTAGGGAGATTAGAGTATCGGTCGA | 7.72
TTGCCCCTTTGACCCTCGGGCCTCCCTAGAGCCTAGGGAGATTAGAGTATCGGTCGA | 4.81
AGATCATCCTGCAGTTCCTGATCTTTGACCGCCTAGGGAGATTAGAGTATCGGTCGA | 7.84
TACATTTTGCTCTGTTGTGTCAAAGGTCACGCCTAGGGAGATTAGAGTATCGGTCGA | 7
CACTTGTAGGCCTGTGTGCATGGAGTGCACGCCTAGGGAGATTAGAGTATCGGTCGA | 0.798
CTAACCAGCTCTATCAGTCTGGGTCCAGTCGCCTAGGGAGATTAGAGTATCGGTCGA | 2.82
TCTACACTGCTTACCCTGCAGTGTGACCTTGCCTAGGGAGATTAGAGTATCGGTCGA | 4.68
TTGAGCTGGATGACCTTTGTCCTGGCACAAGCCTAGGGAGATTAGAGTATCGGTCGA | 8
ACACTTGCCCTTTGCCCTCACTGGTAGAAGGCCTAGGGAGATTAGAGTATCGGTCGA | 5.8
CAACCTCTCCAATGCTATGCTTTTATTTAAGCCTAGGGAGATTAGAGTATCGGTCGA | -0.995
AACCTTCATCTCTCTTTGTTGACATCTGCTGCCTAGGGAGATTAGAGTATCGGTCGA | -0.0144
CCTGGTCAAAGTCAACTCCTCCAAGCCACCGCCTAGGGAGATTAGAGTATCGGTCGA | 0.614
AAGGGTCAAGGGTCATTTGTTTTTACAGACGCCTAGGGAGATTAGAGTATCGGTCGA | 6.77
CCTCTGTCTCTCAGGCACAGCTCGACCTTTGCCTAGGGAGATTAGAGTATCGGTCGA | 6.7
TTATCTTACATGCCTTATCTGGTTCAAAGGGCCTAGGGAGATTAGAGTATCGGTCGA | 3.33
ATCTAAGCTGGACTTTGAACTTCATGTGTGGCCTAGGGAGATTAGAGTATCGGTCGA | 8.61
CTTCCAAGGCTGCAAGCAAACCTGCCCTTTGCCTAGGGAGATTAGAGTATCGGTCGA | 4.57
